Source: PubChem BioAssay AID1063 (University of Pittsburgh Molecular Library Screening Center, 2008)
The campaign covered roughly 200,000 compounds. About 18,000 (9%) were called active. For the sample, actives were picked, then their nearest neighbours and some compounds at random. A number with no mark means an inactive call. Rule as the data show it: active = inhibition above about 50%; inactive = the rest.

Experiment: antileishmanial activity against promastigotes – primary screen (AID 1063);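 also: promastigotes grown with compound for 44 hours at 28 °C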
Conditions: Leishmania major promastigotes, resazurin fluorescence viability; at 10 µM; stronger effect = higher value

Row | Structure (SMILES) | inhibition
1 | O=C(Nc1nnc(-c2ccco2)o1)c1ccc(S(=O)(=O)N2CCOCC2)cc1 | 3.15%
2 | O=C(Nn1cnnc1)c1ccc([N+](=O)[O-])cc1 | -11.1%
3 | CCN(CC)c1ccc(C2C3CCCCC3(O)CCN2CC(=O)Nc2ccccc2)cc1 (stereo not drawn) | 78.2% (active)
4 | CCOC(=O)CN(Cc1ccc(OC)c(OC)c1)S(=O)(=O)c1ccc(OC)cc1 | 0.46%
5 | Oc1ccc(Br)cc1C=Nc1ccc2[nH]ncc2c1 | -4.98%
6 | CCN(CC)C(=O)CN(c1cccc([N+](=O)[O-])c1)S(=O)(=O)c1ccccc1 | -3.8%
7 | COc1ccc2c(c1)C=CC1(O2)N(CCO)c2ccccc2C1(C)C (stereo not drawn) | 99.2% (active)
8 | Cc1onc(-c2ccccc2)c1C(=O)NNC(=S)NC(=O)c1ccc(F)cc1 | -0.74%
9 | O=C(COC(=O)/C=C/c1nc2ccccc2s1)Nc1ccccc1Oc1ccccc1 | 51.7% (active)
10 | Cc1ccc(N/C=C/C(=O)c2ccccc2)cc1C | 66% (active)
11 | C/C(=N/Nc1ccc(Cl)cc1)c1cnnc(-c2ccccc2)n1 | 2.35%
12 | O=C(C1CCN(C2CCN(Cc3ccc4cc(F)ccc4n3)CC2)CC1)N1CCCC1 | 48.3%
13 | CCn1cc(-c2cc(C(=O)O)on2)c(C)n1 | -3.4%
14 | c1ccc2c(c1)OCC(CNc1ncnc3nc[nH]c13)O2 (stereo not drawn) | -3.1%
15 | CCCCOC(=O)c1ccc(N2C(=O)CC(N3CCN(C/C=C/c4ccccc4)CC3)C2=O)cc1 (stereo not drawn) | -5.72%
16 | Cc1cccc(NC(=O)CN2C(=O)c3ccccc3C2=O)c1C | -7.46%
17 | CN(C)CCOc1cccc(Br)c1 | -3.33%
18 | CC(=O)N1CCN(c2ccc(NCc3ccc(C(C)C)cc3)cc2)CC1 | 81.4% (active)
19 | Cc1cc(C(=O)CCl)c(C)n1CC1COc2ccccc2O1 (stereo not drawn) | 101% (active)
20 | O=c1[nH]n(-c2cccc(Cl)c2)c2ncccc12 | -7.31%
21 | CN1CCN(Cc2c(O)ccc3c2oc(=O)c2ccccc23)CC1 | 3.53%
22 | Cn1c(=O)c2c(ncn2CC(=O)N2CCN(c3ccccc3)CC2)n(C)c1=O | -3.01%
23 | CCC(CC)C(=O)N1CC(=O)Nc2ccc(Br)cc2C1c1ccccc1 (stereo not drawn) | 14.8%
24 | Fc1ccc2[nH]c3c(N4CCSCC4)ncnc3c2c1 | 35.5%

Row | Structure (SMILES) | inhibition
25 | CN1CCN(CC#CCC2(O)c3ccccc3-c3ccccc32)CC1 | -6.57%
26 | Cc1cccc(N(C(=O)Cc2cccs2)C(C(=O)NCc2ccco2)c2ccncc2)c1 (stereo not drawn) | 6.9%
27 | CCCCCC(=O)Nc1ccc(-c2cn3cccnc3n2)cc1 | -7.19%
28 | COc1cc(-c2nnn(CC(=O)NCc3ccccc3)n2)cc(OC)c1OC | 16.3%
29 | CCNC(=O)COC(=O)/C=C/c1c(C)nn(Cc2cccc(OC)c2)c1Cl | -3.81%
30 | CC(OC(=O)c1ccc2ccccc2n1)C(=O)c1ccccc1 (stereo not drawn) | -9.05%
31 | O=C(Cn1cc(/C=N/NC(=O)c2cccc(C(F)(F)F)c2)c2ccccc21)Nc1ccc(F)cc1 | 6.06%
32 | COCCn1c(Cc2cccn2C)nnc1SCC(=O)Nc1nccs1 | 1.7%
33 | CN(c1ccccc1)S(=O)(=O)c1cc(C(=O)OCC(=O)N2CCN(C(=O)c3ccco3)CC2)ccc1Cl | -3.3%
34 | COc1cc(OC)cc(-c2nnc(SCC(=O)Nc3ccc(C(=O)O)cc3)s2)c1 | -10.5%
35 | O=C(N/N=C/c1ccc2c(c1)OCO2)C(=O)N1CCCC1 | -3.67%
36 | COc1ccc(N2C(=O)C(Cc3ccccc3)NC2=S)cc1 (stereo not drawn) | -0.72%
37 | COCC1CCCN(Cc2cn[nH]c2-c2cc3ccccc3o2)C1 (stereo not drawn) | 11.4%
38 | CCc1nnc(NC(=O)C2CC(=O)N(c3ccc4c(c3)OCCO4)C2)s1 (stereo not drawn) | -9.31%
39 | O=C(Nc1nnc(C2COc3ccccc3O2)o1)c1ccc(F)cc1 (stereo not drawn) | 84.8% (active)
40 | Cc1ccc(C(=O)N2CCN(C3CCCCC3)CC2)s1 | -10.8%
41 | c1ccc(CC2CCN(c3nc4ccccc4n4cnnc34)CC2)cc1 | 64.6% (active)
42 | COc1ccc(NC(=O)c2cc3nc(-c4ccccc4)cc(C)n3n2)cc1OC | 19.4%
43 | S=C(NCCc1ccccc1)N1CCCCC1 | -2.11%
44 | CC(C)n1c(=O)[nH]c2cc(C(=O)Nc3ccccc3)ccc21 | -2.18%
45 | CCOc1ccc(-c2n[nH]c(=S)n2/N=C/c2cc3c(cc2[N+](=O)[O-])OCO3)cc1 | 52.8% (active)
46 | Nc1ncnc(Nc2cccc(Cl)c2Cl)n1 | -0.16%
47 | O=C(CSc1nnc(-c2cccs2)n1-c1ccccc1)NCc1ccco1 | 7.53%
48 | Cc1ccc(S(=O)(=O)N2CC(=O)Nc3ccccc32)cc1C | 3.05%
